# Assay results taken from PubChem BioAssay (NCATS).
# Results filed as inconclusive are left out. Calls of active or inactive are those of the source. Calls come from the whole dose curve; as a rule, active = well fitted cell-killing curve with a large enough effect; inconclusive = small, poorly fitted or top-dose-only effect, or effect the other way; inactive = no such curve, though single readings can be large or run the other way.
# Assay: Quantitative High-Throughput drug screen in 47 multiple myeloma cell lines against the NCATS MIPE library collection: KMS28PE_JCRB cell viability assay (AID 1918983); note: nearly all actives have a fitted effect of over 35% in size
# Settings: KMS28PE multiple myeloma viability, CellTiter-Glo ATP, 48 h; series mostly up to 45.8 µM; viability, % of DMSO control: at the top concentration
# Text: PI: Beverly A. Mock Ph.D.
# Laboratory of Cancer Biology and Genetics,
# Center for Cancer Research, National Cancer Institute,
# National Institute of Health, Bethesda, Maryland
# Drug resistance and disease progression are common in multiple myeloma (MM) patients, underscoring the need for new therapeutic combinations. […] We hypothesized that effective combinations would reduce MYC expression and enhance p16 activity. […] These preclinical data identify potentially useful drug combinations for evaluation in drug-resistant MM and reveal potential mechanisms of combined drug sensitivity.
# Described herein is the primary MIPE qHTS used to cherrypick compounds. Validated compounds were then further tested for potential synergistic activiy.
# [1] Peat TJ, Gaikwad SM, Dubois W, Gyabaah-Kessie N, Zhang S, Gorjifard S, Phyo Z, Andres M, Hughitt VK, Simpson RM, Miller MA, Girvin AT, Taylor A, Williams D, D'Antonio N, Zhang Y, Rajagopalan A, Flietner E, Wilson K, Zhang X, Shinn P, Klumpp-Thomas C, McKnight C, Itkin Z, Chen L, Kazandijian D, Zhang J, Michalowski AM, Simmons JK, Keats J, Thomas CJ, Mock BA. Drug combinations identified by high-throughput screening promote cell cycle transition and upregulate Smad pathways in myeloma. Cancer Lett. 2023 Aug 1;568:216284. doi: 10.1016/j.canlet.2023.216284. Epub 2023 Jun 24. PMID: 37356470; PMCID: PMC10408729.
# SEQUENCE No. (e.g., 1, 2, 3, etc.); […] (e.g., Cells, Incubation, Reagent, etc.); VALUE and DESCRIPTION.
# 1; Cells; 5 uL; white, solid bottom 1536-well Greiner assay plate.
# 2; Compounds; 23 nL; Kalypsis pin tool (Wako USA) equipped with a 1536-well pin head to transfer to the assay plates.
# 3; Incubation; 48 hours; 37C incubation.
# 4; Reagent;5uL; CellTiter Glo (Promega).
# 5; Detector; 425V; Luminescence; Viewlux PerkinElmer.
# NOTES (numbers refer to Sequence numbers above)
# 1. The cell-based screening methods employed in this study were like those previously published. Briefly, the corresponding myeloma cell lines were screened in 1,536-well plates with 500 cells, 5-uL per well for inhibition of cell viability (assessed by measuring ATP levels with CellTiterGlo).
# 2. NCATS MIPE 4.0 library of approved and investigational drugs were added using the Kalypsis pin tool. Wells treated with DMSO only for 100% viability and media only for 0% viability were used as controls.
# 3. The assay plates were covered and incubated for 48 hours in a 37C, 5% CO2 incubator with controlled humidity.
# 4. After 48 hours, CellTilter-GloTM luminescent substrate mix (Promega) reagent was added to the assay plate and plates we incubated for 5 min at room temperature.
# 5. Signal was measured as median relative luminescence units on a ViewLux (PerkinElmer) multiplate reader.
# [1] Heske CM, Davis MI, Baumgart JT, Wilson K, Gormally MV, Chen L, Zhang X, Ceribelli M, Duveau DY, Guha R, Ferrer M, Arnaldez FI, Ji J, Tran HL, Zhang Y, Mendoza A, Helman LJ, Thomas CJ. Matrix Screen Identifies Synergistic Combination of PARP Inhibitors and Nicotinamide Phosphoribosyltransferase (NAMPT) Inhibitors in Ewing Sarcoma. Clin Cancer Res. 2017 Dec 1;23(23):7301-7311. doi: 10.1158/1078-0432.CCR-17-1121. Epub 2017 Sep 12. PMID: 28899971; PMCID: PMC6636827.
# Potency is the fitted concentration of half-maximal effect.
Structure (SMILES),"viability, % of DMSO control",Potency
COc1ccc(CC2SC(=O)NC2=O)cc1C(=O)NCc1ccc(C(F)(F)F)cc1 (stereo not given),146% (inactive),
CNC(=O)c1ccccc1Nc1nc(Nc2ccc(N3CCOCC3)cc2OC)ncc1Cl,,0.935 µM (active)
Clc1cccc(-n2nnnc2NCc2ccccc2Oc2ccccn2)c1Cl,167% (inactive),
Cc1cc(CN2CCN(c3c(Br)cnc4nc(-c5ccc(N6CCN(C)CC6)cc5)[nH]c34)CC2)no1,,20.9 µM (active)
C=CC(=O)Nc1cc2c(Nc3ccc(F)c(Cl)c3)ncnc2cc1OCCCN1CCOCC1,,18.7 µM (active)
CN1CCN(c2cc(C(=O)Nc3ccc4c(c3)-c3c(c(C(N)=O)nn3-c3ccc(F)cc3)CC4)c(Cl)cn2)CC1,,23.5 µM (active)
COc1cc(OC2CCN(C)CC2)ccc1Nc1ncc2c(n1)n(C1CCCC1)c(=O)n2C,,16.6 µM (active)
COC(=O)c1ccc2c(C(=Nc3ccc(N(C)C(=O)CN4CCN(C)CC4)cc3)c3ccccc3)c(O)[nH]c2c1,,7.43 µM (active)
COc1cc2c(NC3CCN(C(C)C)CC3)nc(C3CCCCC3)nc2cc1OCCCN1CCCC1,,16.6 µM (active)
COc1cc2c(Oc3ccc4[nH]c(C)cc4c3F)ncnc2cc1OCCCN1CCCC1,,20.9 µM (active)
Cc1cc(C(=O)N2CCN(c3cccc(Cl)c3)CC2)n(-c2ccccc2)n1,,1.87 µM (active)
CC(C)(O)CCc1ccc(OCc2cc(-c3cccc(OC(F)F)c3)c3ncccc3c2)cc1,119% (inactive),
C#Cc1cccc(Nc2ncnc3cc(OC)c(OCCCCCCC(=O)NO)cc23)c1,,0.118 µM (active)
CC(C)c1noc(N2CCC(COc3ccc(-c4ccc(S(C)(=O)=O)cc4)nc3)CC2)n1,,16.6 µM (active)
Cc1nc(N)ncc1-c1nc(N2CCOCC2)c2sc(C(C)(C)O)cc2n1,,0.118 µM (active)
Cc1cc(Nc2cc(N3CCN(C)CC3)nc(C=Cc3ccccc3)n2)n[nH]1,,13.6 µM (active)
COc1ccc(-c2cc3c(C)nc(N)nc3n(C3CCC(OCCO)CC3)c2=O)cn1 (stereo not given),,0.0332 µM (active)
O=C(Nc1cc(C(F)(F)F)cc(C(F)(F)F)c1)c1cc(Cl)ccc1O,,1.66 µM (active)
CC(=O)OCC(=O)[C@@]1(O)[C@H](C)C[C@H]2[C@@H]3C=C(C)C4=Cc5c(cnn5-c5ccccc5)C[C@]4(C)[C@@H]3[C@@H](O)C[C@@]21C,,20.9 µM (active)
c1nc2nc(Nc3ccc(N4CCOCC4)cc3)nc(NC3CCCCC3)c2[nH]1,,16.6 µM (active)

Structure (SMILES),"viability, % of DMSO control",Potency
CCC[C@H](NC(=O)C(C#N)=Cc1cccc(Br)n1)c1ccccc1,,2.96 µM (active)
CN(c1ncccc1CNc1nc(Nc2ccc3c(c2)CC(=O)N3)ncc1C(F)(F)F)S(C)(=O)=O,,9.35 µM (active)
CC(=O)Nc1sc2c(c1-c1nc3ccccc3s1)CNC2,,20.9 µM (active)
Nc1cc(C(F)(F)F)c(-c2cc(N3CCOCC3)nc(N3CCOCC3)n2)cn1,,0.935 µM (active)
Cn1cncc1[C@@](N)(c1ccc(Cl)cc1)c1ccc2c(c1)c(-c1cccc(Cl)c1)cc(=O)n2C,,8.33 µM (active)
COc1ccc(C(=O)CC2(O)C(=O)Nc3c(Cl)ccc(Cl)c32)cc1 (stereo not given),,3.72 µM (active)
CCn1cc(-c2ccnc3[nH]c(-c4cccc(CN(C)C)c4)cc23)c(-c2ccc(NC(=O)N(C)C)cc2)n1,,11.8 µM (active)
CC(C)c1cc(C(=O)N2Cc3ccc(CN4CCN(C)CC4)cc3C2)c(O)cc1O,,0.332 µM (active)
NC(=O)Nc1cc(-c2cccc(F)c2)sc1C(=O)N[C@H]1CCCNC1,,2.64 µM (active)
CC(C)c1cnn2c(NCc3ccccc3)cc(N[C@@H](CO)[C@H](O)CO)nc12,,0.296 µM (active)
Nc1ccn([C@@H]2CS[C@H](CO)O2)c(=O)n1,121% [at 92.2 µM] (inactive),
CC(=O)c1c(C)c2cnc(Nc3ccc(N4CCNCC4)cn3)nc2n(C2CCCC2)c1=O,,18.7 µM (active)
CCC1=C[C@@H]2CN(C1)Cc1c([nH]c3ccccc13)[C@@](C(=O)OC)(c1cc3c(cc1OC)N(C)[C@@H]1[C@@](O)(C(=O)OC)[C@H](OC(C)=O)[C@]4(CC)C=CCN5CC[C@]31[C@@H]54)C2,,0.0209 µM (active)
NC1(Cc2ccc(Cl)cc2)CCN(c2ncnc3[nH]ccc23)CC1,,5.26 µM (active)
CC(C)=CCCC(C)=CCCC(C)=CCSc1ccccc1C(=O)O,,1.66 µM (active)
CC(O)C1C(=O)N2C(C(=O)O)=C(SC3CNC(C(=O)N(C)C)C3)C(C)C12 (stereo not given),117% (inactive),
CN(C)CC=CC(=O)Nc1cc2c(Nc3ccc(F)c(Cl)c3)ncnc2cc1O[C@H]1CCOC1,,18.7 µM (active)
CC(C)(C)OC(=O)Nc1ccc(-c2cc(C(=O)NCCCCCCC(=O)NO)no2)cc1,,2.35 µM (active)
COc1cc(C)c(Sc2cnc(NC(=O)c3ccc(CNC(C)C(C)C)cc3)s2)cc1C(=O)N1CCN(C(C)=O)CC1 (stereo not given),,14.8 µM (active)
COc1ccc2c(OCc3nnc4ccc(-c5ccccc5)nn34)ccnc2c1,156% (inactive),
